Compound activity deposited in PubChem BioAssay by Buhrlage Lab, Dana-Farber Cancer Institute and Novartis Institutes for BioMedical Research (Cambridge, Mass).
USP30 inh: inhibitors of human USP30 deubiquitinase; 5.3% of 47,000 active; purified USP30, Ub-rhodamine cleavage fluorescence; Ubiquitin carboxyl-terminal hydrolase 30 (Homo sapiens), Q70CQ3; inhibition, % at 25 µM
USP28 inh: inhibitors of human USP28 deubiquitinase | Ubiquitin carboxyl-terminal hydrolase 28 (Homo sapiens), Q96RU2 | purified USP28, Ub-rhodamine cleavage fluorescence, 30 min | inhibition, % at 25 µM | 3% of 47,000 active
Target sequence (Q96RU2 whole entry, looked up): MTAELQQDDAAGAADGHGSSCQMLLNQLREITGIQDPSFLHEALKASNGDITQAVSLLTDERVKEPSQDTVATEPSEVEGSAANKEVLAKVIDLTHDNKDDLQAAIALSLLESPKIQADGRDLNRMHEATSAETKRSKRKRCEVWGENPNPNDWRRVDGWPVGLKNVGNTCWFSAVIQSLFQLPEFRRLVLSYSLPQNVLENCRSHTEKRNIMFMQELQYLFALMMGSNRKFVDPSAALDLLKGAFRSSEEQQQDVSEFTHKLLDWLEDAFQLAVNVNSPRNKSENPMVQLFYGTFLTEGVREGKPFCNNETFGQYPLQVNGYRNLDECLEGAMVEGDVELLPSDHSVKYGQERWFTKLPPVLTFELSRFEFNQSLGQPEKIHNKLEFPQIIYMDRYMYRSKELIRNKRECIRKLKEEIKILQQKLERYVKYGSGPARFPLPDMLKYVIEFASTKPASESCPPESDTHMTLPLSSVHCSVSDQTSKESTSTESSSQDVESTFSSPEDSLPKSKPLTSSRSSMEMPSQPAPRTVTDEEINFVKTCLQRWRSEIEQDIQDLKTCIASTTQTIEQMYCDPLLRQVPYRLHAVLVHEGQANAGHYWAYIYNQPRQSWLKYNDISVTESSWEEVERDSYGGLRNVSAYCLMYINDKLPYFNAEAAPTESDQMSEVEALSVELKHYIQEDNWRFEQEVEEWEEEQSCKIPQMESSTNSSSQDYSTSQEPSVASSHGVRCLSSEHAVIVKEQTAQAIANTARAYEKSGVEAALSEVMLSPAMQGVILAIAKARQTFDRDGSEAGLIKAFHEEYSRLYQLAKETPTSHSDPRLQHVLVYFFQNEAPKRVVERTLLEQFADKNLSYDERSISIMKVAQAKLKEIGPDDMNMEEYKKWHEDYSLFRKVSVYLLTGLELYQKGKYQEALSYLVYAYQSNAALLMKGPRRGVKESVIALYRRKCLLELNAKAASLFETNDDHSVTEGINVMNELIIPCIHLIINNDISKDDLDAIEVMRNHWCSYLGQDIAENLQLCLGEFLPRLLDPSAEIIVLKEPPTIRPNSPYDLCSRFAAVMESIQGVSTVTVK
A number is an active result; 0 = inactive. Most compounds without a hit are left out; they make up all but 7% or so of the library. No stated cut-off is given here; in the data, active means inhibition above about 30%; inactive means the rest.

SMILES	USP30 inh	USP28 inh
O=C(NCc1ccc2c(c1)OCO2)c1cccc(-c2cnc(N3CCCC3)nc2)c1	43.1	0
O=C(COc1ccc(Cl)cc1Cl)Nc1noc2ccccc12	0	0
CCOc1ccccc1NC(=O)COc1cc(OC)ccc1C(=O)c1ccccc1	0	56
CCc1nc(SCc2cccc(F)c2)c2oc3ccccc3c2n1	46.7	0
O=C(Cn1ncc2c(N3CCCC3)ncnc21)Nc1ccc(F)cc1	0	0
O=C(NCCc1nnc2ccccn12)c1sc2ccccc2c1Cl	0	0
O=C(COc1ccc(F)cc1)Nc1cc(F)c2nc(N3CCOCC3)ccc2c1	0	0
O=C(NC1CCS(=O)(=O)C1)c1cc(-c2ccccn2)nc2ccccc12 (stereo not given)	0	0
O=C(Nc1ccc2c(c1)OCO2)c1[nH]nc2c1CCc1ccccc1-2	0	43.3
Cc1ccc(S(=O)(=O)N2CCC(C(=O)OCC(=O)Nc3ccc(OC(F)(F)F)cc3)CC2)cc1C	43	0
Cc1ccc(C)c(OCCOCCN2CCNCC2)c1C	0	0
COc1cccc(NC(=O)Cn2cnc3c(c(C)c(C)n3-c3ccccc3)c2=O)c1	0	0
O=C(C1CCCN(S(=O)(=O)N2CCOCC2)C1)N1CCN(c2ccccc2F)CC1 (stereo not given)	0	0
CCOc1ccc(CCNC(=O)c2cc(Nc3ccccc3C)nc3ccccc23)cc1OCC	56.2	41.2
COc1cccc(C2CC(=O)Nc3n[nH]c(-c4ccccc4)c32)c1OC (stereo not given)	0	0
Cc1ccccc1NC(=O)CSc1nc(-c2ccco2)nc2c1c(=O)n(C)c(=O)n2C	0	0
CCOc1ccc(-n2c(SCC(=O)N3CC(=O)Nc4ccccc43)nnc2-c2ccc(OC)cc2)cc1	0	35
COc1ccccc1NS(=O)(=O)c1ccc(Cl)c(NS(=O)(=O)c2ccccc2OC)c1	0	0
Cc1ccccc1C(=O)Nc1ccc(Oc2ccc(C(C)(C)C)cc2)nc1	0	0
Cc1ccc(NC(=O)N2CC(c3nc(-c4cccnc4)no3)C2)cc1C	0	0
CCc1nc(-c2cccc(NC(=O)c3ccccc3F)c2)no1	0	36
CCOc1ccc(CCNC(=O)c2ccc3c(SCC(=O)O)c4c(nc3c2)CCC4)cc1OCC	0	42.1
O=C(Cc1ccc(-n2c(=O)c3ccccc3n(Cc3cc(=O)n4ccccc4n3)c2=O)cc1)NCCc1ccccc1	0	0
NC(=O)c1cccc(NC(=O)c2cc(Cl)c3c(c2)OCO3)c1	0	48
CCCn1c(=O)c2sccc2n2c(CCC(=O)NC3CCC(C)CC3)nnc12 (stereo not given)	40	0
SMILES	USP30 inh	USP28 inh
CC(C)(C)c1nn(-c2ccc(Cl)cc2)c2[nH]c(=O)c(CNCc3ccco3)cc12	0	0
O=C(NCc1ccncc1)c1ccc(Cn2cnc3ccccc3c2=O)o1	0	0
COc1ccc(C2C3CCCCC3(O)CCN2C(=O)/C=C/c2ccc(OC)c(OC)c2)cc1 (stereo not given)	0	0
CCCCC/C=C/C=C/C(=O)OC1C(O)CC(c2ccc3c(c2O)C(=O)c2c(O)cc4cc(C)cc(O)c4c2C3=O)OC1C (stereo not given)	0	36.5
CC12CCc3occc3C1CCC13CC(CCC12)C(O)(CO)C3 (stereo not given)	0	0
CC(=O)Nc1ccc([C@H]2OCC(=O)N(C3CCOCC3)[C@@H]2CO)cc1	51	0
Cc1cccc(C)c1OCC(=O)NCC(c1ccco1)N1CCCC1 (stereo not given)	0	0
N#Cc1ccccc1Cn1c(=O)n(Cc2ccc(C(=O)NC3CCCC3)cc2)c(=O)c2ccccc21	33	0
Cc1nc(C2CN(C(=O)CN(C)Cc3ccccc3)CCO2)n[nH]1 (stereo not given)	0	0
Cc1[nH]n2c(=O)cc(Cc3ccccc3)nc2c1-c1ccccc1	0	0
Cc1nc(-c2cccc(NC(=O)c3ccccc3Cl)c2)no1	0	52
Cc1cc(Nc2ncccc2C)cc(C2CCCN(C(=O)c3cnccn3)C2)n1 (stereo not given)	0	0
C[C@H]1O[C@H]2O[C@H]1C=Cc1cccc(O)c12	0	0
Cc1sc2nc(C3CC3)n(C3CCN(C(=O)C4CCC4)CC3)c(=O)c2c1C	39	0
Cc1ccc(CNC(=O)N2CCN(Cc3ccc4nccnc4c3)CC2)cc1	0	0
Cc1ccccc1CNC(=O)C1CCCN(S(=O)(=O)N2CCCCC2)C1 (stereo not given)	0	0
COc1ccc(NC(=O)C2C3C=CC4(O3)C2C(=O)N(CCc2ccccc2)C4C(=O)NC2CCCCC2)cc1 (stereo not given)	55.7	0
O=C1COC2(CCN(C(=O)C3(c4cccc(F)c4)CCOCC3)C2)CN1c1ccc(F)cc1 (stereo not given)	0	0
CCc1ccc(C2CN3C(=O)c4ccccc4C3c3[nH]c4ccccc4c32)cc1 (stereo not given)	0	0
Cc1ccccc1Cn1c(=O)n(Cc2ccc(C(=O)NC3CCN(Cc4ccccc4)CC3)cc2)c(=O)c2ccccc21	0	0
CCOc1ccccc1-c1nn2c(-c3cccnc3)nnc2s1	0	0
N=C1/C(=C/c2cn(Cc3ccccc3)c3ccccc23)C(=O)N=C2SC(C(F)(F)F)=NN12	0	0
C(=C\c1ccccc1)/Cn1c(C2CCCO2)nc2ccccc21 (stereo not given)	0	0
O=C(COc1ccc(Cl)cc1)NCc1nnc(SCC(=O)NCc2ccc(F)cc2)o1	0	0
Cc1nnc(NC(=O)C2CCN(C(=O)c3ccc(Cl)cc3)CC2)s1	0	0
SMILES	USP30 inh	USP28 inh
CC(=O)Nc1ncncc1N1CCC(C(=O)NCCC2=CCCCC2)CC1	0	0
CCc1nnc(-c2ccc3ccn(CC(=O)Nc4ccccn4)c3c2)o1	0	0
CCOc1ccc2ccccc2c1C(=O)N1CC(=O)Nc2ccc(C)cc2C1c1ccc(F)cc1 (stereo not given)	42.6	0
O=C(Cn1c(=O)n(CC2CCC(C(=O)NCCc3ccccc3)CC2)c(=O)c2ccccc21)NCc1ccco1 (stereo not given)	0	0
Cc1sc(NC(=O)c2ccc(S(=O)(=O)N3CCc4ccccc4C3)cc2)c(C(N)=O)c1C	0	0
O=C(O)Cc1ccc(NC(=O)c2ccccc2-c2ccccc2C(=O)O)cc1	0	0
Cc1ccc2c(c1)C(c1ccc(F)cc1)N(C(=O)COc1ccc3ccccc3c1)CC(=O)N2 (stereo not given)	0	0
COc1ccc(NC(=O)CSc2nnc3n(-c4ccccc4)c(=O)c4c5c(sc4n23)CN(C)CC5)cc1	0	0
Cc1cccc(NC(=O)N2CCCC(CN3CCc4ccccc4C3)C2)c1 (stereo not given)	0	0
COc1ccc(NC(=O)CC(=O)c2ccc([N+](=O)[O-])cc2)cc1S(=O)(=O)Nc1ccc(Cl)cc1	61	0
OC(CN1CCN(c2ccc(F)cc2)CC1)c1ccc2c(c1)CCN2 (stereo not given)	60.6	0
Cc1cc(NC(=O)c2cc(Cl)ccc2Cl)ccc1N1CCCC1=O	0	0
O=C(COc1ccc(Cl)cc1Cl)Nc1ccc2sccc2c1	46	0
